The values below come from PubChem BioAssay (Tox21).

Records with an inconclusive call do not appear. Calls of active or inactive are those of the source. The call rests on the fitted dose curve; in most records, active means well fitted cell-killing curve with a large enough effect in the repeat runs; inconclusive means weak or mixed curves, or effect the other way; inactive means flat fitted curve, though single readings scatter.
On the % scale 0 is the no-effect control and ±100 the full control effect.

This assay can be described thus: qHTS RealTime-Glo MT Cell Viability Assay in HepG2 cells - 40 hour (AID 1224870). Further: nearly all actives have a fitted effect of over 50% in size. The following applies: RealTime-Glo luminescence; series mostly up to 76.8 µM; activity change, negative = cytotoxic: at the top concentration. The text has this:
National Center for Advancing Translational Sciences [NCATS]
NIH Chemical Genomics Center [NCGC]
U.S. Environmental Protection Agency [EPA]
National Institutes of Environmental Health Sciences [NIEHS]
National Toxicology Program [NTP]
U.S. Food and Drug Administration [FDA]
Measure of cell viability is critical in the cell-base assay. Analysis of cell viability is necessary for the characterization of cell responses to cytotoxic drugs and environmental stress. A RealTime-Glo MT Cell Viability Assay to monitor cell viability in real time of continues cell culture during 40 hours of compound treatment was used to screen Tox21 10K library compounds in HepG2 cells. The RealTime-Glo MT Cell Viability Assay is a nonlytic, homogeneous, bioluminescent method to measure cell viability in real time using a simple, plate-based method. The assay involves adding NanoLuc luciferase and a cell-permeant prosubstrate to cells in culture. Viable cells reduce the proprietary prosubstrate to generate a substrate for NanoLuc luciferase. This substrate diffuses from cells into the surrounding culture medium, where it is rapidly used by the NanoLuc Enzyme to produce a luminescent signal. The signal correlates with the number of viable cells, making the assay well suited for cytotoxicity studies.
Tox21 Assay Protocol Summary:
The mixture of HepG2 cell suspension and reagents were dispensed at 600cells/6 ul/well in 1536-well tissue culture treated black solid bottom plates using a Multidrop dispenser. After the assay plates were incubated at a 37 C/5% CO2 incubator for 5 hours, 23 nL of compounds dissolved in DMSO, positive and negative controls was transferred to the assay plate by a pintool work station. The plates were incubated at 37 C for 40 hours. The luminescence intensity were measured at 0h, 8h, 16h, 24h, 32h and 40h time points using ViewLux plate reader during compound treatment.
(In qHTS, concentration-response curves come from the screen itself.)
On to `C[Si]1(C)N[Si](C)(C)N[Si](C)(C)N1`, for which the “activity change, negative = cytotoxic” value is -5.31% (inactive).

In the case of `O=S1(=O)CCCC1`, the “activity change, negative = cytotoxic” value was 1.23% (inactive).

On to `Cc1cc(O)c2c(c1)C(=O)c1cccc(O)c1C2=O`, for which the “activity change, negative = cytotoxic” value is -9.04% [at 35.3 µM] (inactive).

Regarding `O=C(O)CCNC(=O)c1ccccc1`, the “activity change, negative = cytotoxic” value is 0.467% [at 35.3 µM] (inactive).

In the case of `CCOC(=O)OCC/C(SC(=O)OCC)=C(\C)N(C=O)Cc1cnc(C)nc1N`, the “activity change, negative = cytotoxic” value is 1.18% [at 35.3 µM] (inactive).

Consider `Cc1ccc(S(=O)(=O)NC(=O)NC2CCCCCCC2)cc1`, for which the “activity change, negative = cytotoxic” value is 5.31% [at 35.3 µM] (inactive).

`CC(=O)OC[C@H]1O[C@@H](OC(C)=O)[C@H](OC(C)=O)[C@@H]1OC(C)=O`: the “activity change, negative = cytotoxic” value is 0.412% [at 35.3 µM] (inactive).

For the molecule `C[CH2][Ge]([Cl])([CH2]C)[CH2]C`, the “activity change, negative = cytotoxic” value was -9.93% (inactive).

With `CCCCCCCCCCCCCCCCI`, the activity change, negative = cytotoxic was 17.3% [at 15.8 µM] (inactive).

As to `CC(=O)OCCCc1ccccc1`, the “activity change, negative = cytotoxic” value is -0.313% (inactive).

Turning to `c1ccccc1`, the “activity change, negative = cytotoxic” value was 26.1% (inactive).

With `CCCCC(CC)CNC(=O)CC(C)OC(=O)CCC(=O)O` (stereo not given), the “activity change, negative = cytotoxic” value was -1.19% [at 35.3 µM] (inactive).

For `c1ccc(CNc2ncnc3nc[nH]c23)cc1`, the “activity change, negative = cytotoxic” value was -0.264% (inactive).

As for `O=C(O)C(=O)Nc1cccc(-c2nn[nH]n2)c1`, the “activity change, negative = cytotoxic” value is 4.88% [at 35.3 µM] (inactive).

For `CCOC(=O)C(C)(C)C`, the “activity change, negative = cytotoxic” value is 20.8% (inactive).

For the molecule `CCCCC/C=C/CC(=O)OC`, the “activity change, negative = cytotoxic” value is -0.377% (inactive).

Take `CCN(CC)C(=O)C1CN2CCc3cc(OC)c(OC)cc3C2CC1OC(C)=O` (stereo not given): the “activity change, negative = cytotoxic” value is -0.754% [at 35.3 µM] (inactive).

Regarding `COc1ccc(N=Nc2cc(C)c(N=Nc3ccc(S(=O)(=O)O)cc3)cc2OC)cc1`, the “activity change, negative = cytotoxic” value is -8.2% (inactive).

For the molecule `Cc1nc([N+](=O)[O-])cn1-c1ccc([N+](=O)[O-])cc1`, the “activity change, negative = cytotoxic” value was 1.46% [at 35.3 µM] (inactive).

As for `CC(=O)Nc1ncc([N+](=O)[O-])s1`, the “activity change, negative = cytotoxic” value is -0.415% [at 35.3 µM] (inactive).

On to `COc1cccc2sc(N)nc12`, for which the “activity change, negative = cytotoxic” value was 0.134% (inactive).

For `CC(C)COC(=O)CC(C(=O)OCC(C)C)S(=O)(=O)O` (stereo not given), the “activity change, negative = cytotoxic” value is 1.79% (inactive).

For the molecule `O=[Si]=O`, the “activity change, negative = cytotoxic” value was 1.13% (inactive).

Consider `O=CO`, for which the activity change, negative = cytotoxic is 17.5% [at 6.97 µM] (inactive).

Consider `COc1ccc(NS(=O)(=O)c2ccc(N)cc2)nn1`, for which the “activity change, negative = cytotoxic” value is 2.08% [at 35.3 µM] (inactive).

`C/C=C(\C)C(=O)OCC/C=C\CC`: the “activity change, negative = cytotoxic” value was -7.32% (inactive).

In the case of `Cc1cccc(C(=O)O)c1[N+](=O)[O-]`, the “activity change, negative = cytotoxic” value was 1.36% (inactive).

Consider `CCCCCC(=O)OCC`, for which the “activity change, negative = cytotoxic” value was -1.78% (inactive).

Take `O=C(O)Cc1cccc(-c2cc(CCCCCCc3ccc(O[C@H]4O[C@H](CO)[C@@H](O)[C@H](O)[C@@H]4O)c(-c4cccc(CC(=O)O)c4)c3)ccc2O[C@H]2O[C@H](CO)[C@@H](O)[C@H](O)[C@@H]2O)c1`: the activity change, negative = cytotoxic was -21.2% [at 0.29 µM] (inactive).

As to `O=c1[nH]c(=O)c2[nH]c(=O)[nH]c2[nH]1`, the activity change, negative = cytotoxic is 0.76% [at 6.97 µM] (inactive).

On to `O=C1NC2NC(=O)NC2N1` (stereo not given), for which the “activity change, negative = cytotoxic” value is -0.598% (inactive).

Regarding `Cc1ccc(C(=O)C(=O)O)cc1C`, the “activity change, negative = cytotoxic” value is -0.41% [at 35.3 µM] (inactive).

`O=C(O)/C=C/c1ccccc1`: the “activity change, negative = cytotoxic” value is 0.765% (inactive).

Regarding `O=C1OC(=O)c2ccccc21`, the “activity change, negative = cytotoxic” value was 20.1% (inactive).

In the case of `COc1ccc(OC)c(NC(=O)CC(C)=O)c1`, the “activity change, negative = cytotoxic” value was 1.17% (inactive).

For the molecule `C1CCN2C[C@@H]3C[C@@H](CN4CCCC[C@@H]34)[C@H]2C1`, the “activity change, negative = cytotoxic” value is 0.784% [at 35.3 µM] (inactive).

Consider `CCS(=O)(=O)CCn1c([N+](=O)[O-])cnc1C`, for which the “activity change, negative = cytotoxic” value is 3.4% [at 35.3 µM] (inactive).

Regarding `Cc1ccc2c(c1)c1c3n2CCNC3CCC1` (stereo not given), the “activity change, negative = cytotoxic” value is 0.569% [at 35.3 µM] (inactive).

For the molecule `CC(C)COC(=O)CCCCC(=O)OCC(C)C`, the “activity change, negative = cytotoxic” value is 2.13% (inactive).

`CN(C)CCCNCCC#N`: the “activity change, negative = cytotoxic” value is 0.979% (inactive).
